In PubChem BioAssay (Tox21):
Records with an inconclusive call do not appear. Activity calls are given as the source filed them. The call rests on the fitted dose curve.

Columns and labels:
[1] = target: Acetylcholinesterase (Homo sapiens) (UniProt P22303); assay: Acetylcholinesterase (AChE) small molecule antagonists: colormetric cell-based qHTS assay (AID 1347395); further: nearly all actives have a fitted effect of over 30% in size
Outline: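 Neuroblastoma line SH-SY5Y supplied the enzyme; cells were preincubated with compound for 30 min at 37 C and 5% CO2. Acetylthiocholine with DTNB was then added for 90 min at 37 C, and thiocholine was measured by colour.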

[2] = target: Acetylcholinesterase (Homo sapiens) (UniProt P22303); assay: Acetylcholinesterase (AChE) small molecule antagonists: enzyme-based qHTS assay (AID 1347397); conditions: Potency: AChE enzyme activity inhibition; outcome: AChE enzyme activity inhibition; further: nearly all actives have a fitted effect of over 55% in size
Outline: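 Colorimetric DTNB readout of acetylthiocholine hydrolysis, 10 min at room temperature, after 30 min room-temperature exposure of 50 mU/mL recombinant human enzyme to compound; DMSO vehicle control.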

[3] = target: Acetylcholinesterase (Homo sapiens) (UniProt P22303); assay: Acetylcholinesterase (AChE) small molecule antagonists: fluorescence cell-based qHTS assay (AID 1347398); conditions: Potency: AChE activity; outcome: AChE activity; further: nearly all actives have a fitted effect of over 50% in size
Outline: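 Cellular AChE activity read as thiocholine from acetylthiocholine hydrolysis, detected by Thiolite Green fluorescence at 490/520 nm after 40 min at room temperature. Compounds were pre-incubated 30 min at 37 C on adherent SH-SY5Y cells.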

[4] = target: Acetylcholinesterase (Homo sapiens) (UniProt P22303); assay: Acetylcholinesterase (AChE) small molecule antagonists: enzyme-based qHTS assay with human liver microsomes (AID 1347399); conditions: Potency: qHTS inhibition; outcome: qHTS inhibition; further: nearly all actives have a fitted effect of over 60% in size
Outline: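 Recombinant human AChE (50 mU/mL in the enzyme mix) and human liver microsomes (0.25 mg/mL final) were preincubated with compound and NADPH (0.25 mg/mL final) for 30 min at 37 C. Acetylthiocholine/DTNB was then added; thiocholine was read colorimetrically after 10 min at room temperature.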

Measured: Potency

Sequence of Acetylcholinesterase (Homo sapiens) (P22303 whole entry, looked up): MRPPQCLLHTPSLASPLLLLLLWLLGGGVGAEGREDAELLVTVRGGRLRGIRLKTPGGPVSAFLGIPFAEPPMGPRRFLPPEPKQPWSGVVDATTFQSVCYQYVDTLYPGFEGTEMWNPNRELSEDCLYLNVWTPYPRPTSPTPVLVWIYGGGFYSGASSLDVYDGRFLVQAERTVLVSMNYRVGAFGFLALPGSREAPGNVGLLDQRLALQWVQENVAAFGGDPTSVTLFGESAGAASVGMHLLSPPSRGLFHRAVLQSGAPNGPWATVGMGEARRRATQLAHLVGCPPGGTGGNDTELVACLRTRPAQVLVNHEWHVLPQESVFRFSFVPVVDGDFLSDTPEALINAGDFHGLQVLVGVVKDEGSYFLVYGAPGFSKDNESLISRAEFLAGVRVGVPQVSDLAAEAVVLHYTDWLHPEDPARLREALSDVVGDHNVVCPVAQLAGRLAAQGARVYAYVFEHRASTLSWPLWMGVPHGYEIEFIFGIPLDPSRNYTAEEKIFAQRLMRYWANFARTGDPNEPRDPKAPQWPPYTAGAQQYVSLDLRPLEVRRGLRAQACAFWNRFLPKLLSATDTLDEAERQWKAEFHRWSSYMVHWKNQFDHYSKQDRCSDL

O=C1O[C@H]([C@@H](O)CO)C(O)=C1O
inactive: all assays above

CC12CCC(CC1)C(C)(C)O2
inactive: all assays above

CCCCC(CC)COC(=O)CC(C(=O)OCC(CC)CCCC)S(=O)(=O)O (stereo not given)
inactive: all assays above

Cc1cc(C(=C2C=CC(=Nc3ccc(S(=O)(=O)O)cc3S(=O)(=O)O)C=C2)c2ccc(Nc3ccc(S(=O)(=O)O)cc3)cc2)ccc1N
inactive: all assays above

CCCC(=O)CC
inactive: all assays above

c1ccc2c(c1)-c1cccc3c1c-2cc1ccccc13
inactive: all assays above

Clc1ccc2cc3ccccc3cc2c1
inactive: all assays above

C=CC(C)(CCC=C(C)C)OC(C)=O (stereo not given)
inactive: all assays above

CCc1cccc(CC)c1N(COC)C(=O)CS(=O)(=O)O
inactive: all assays above

C1CCCCC1
inactive: all assays above

CCCCC(=O)O[C@]1(C(=O)CO)CC[C@H]2[C@@H]3CCC4=CC(=O)CC[C@]4(C)[C@H]3[C@@H](O)C[C@@]21C
inactive: all assays above

CC1CCC(C(C)(C)S)C(=O)C1 (stereo not given)
inactive: all assays above

COc1cc(C(=O)NCCCCCC(=O)O)cc(OC)c1OC
inactive: all assays above

Cc1c(C(=O)c2c[nH]n(C)c2=O)ccc(S(C)(=O)=O)c1C1=NOCC1
inactive: all assays above

O=C1CC(c2ccc(Cl)cc2)CC(=O)N1
inactive: all assays above

NC(=O)N1C(=O)C(C(=O)c2cc(Cl)cs2)c2cc(F)c(Cl)cc21 (stereo not given)
inactive: all assays above

COc1ccc(C(=O)/C(Br)=C\C(=O)O)cc1
inactive: all assays above

CCCCOCCOCCOCCCC
inactive: all assays above

CCCCC1CCC(O)CC1 (stereo not given)
inactive: all assays above

CCCCC(=O)OCC(=O)[C@H]1[C@H](C)C[C@H]2[C@@H]3C[C@H](F)C4=CC(=O)C=C[C@]4(C)[C@@]3(F)[C@@H](O)C[C@@]21C
inactive: all assays above

Fc1ccc([C@@H]2CCNC[C@H]2COc2ccc3c(c2)OCO3)cc1
inactive: all assays above

O=C(O[C@@H]1Cc2c(O)cc(O)cc2O[C@@H]1c1cc(O)c(O)c(O)c1)c1cc(O)c(O)c(O)c1
inactive: all assays above

CCc1cc(Cl)c(OC)c(C(=O)NC[C@@H]2CCCN2CC)c1O
inactive: all assays above

C#CC1(O)CC[C@H]2[C@@H]3CCC4=CCCC[C@@H]4[C@H]3CC[C@@]21C (stereo not given in full)
inactive: all assays above

Cc1ccc(Cl)cc1N
inactive: all assays above

O=Cc1ccccc1Cl
inactive: all assays above

N#C[C@@H]1C[C@@H]2C[C@@H]2N1C(=O)[C@@H](N)C12CC3CC(CC(O)(C3)C1)C2
inactive: all assays above

C[C@@H]1O[C@@H](O[C@@H]2[C@@H](O)[C@H](OCCc3ccc(O)c(O)c3)O[C@H](CO[C@@H]3O[C@H](CO)[C@@H](O)[C@H](O)[C@H]3O)[C@H]2OC(=O)/C=C/c2ccc(O)c(O)c2)[C@H](O)[C@H](O)[C@H]1O
inactive: all assays above

CC(=O)c1ccc(O)cc1
inactive: all assays above

Cc1cc2c(s1)Nc1ccccc1N=C2N1CCN(C)CC1
inactive: all assays above
